Experimental data from PubChem BioAssay (NCI).
Compounds without any hit were thinned out: in the full panel of roughly 83,000, 20% have a hit.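 48-hour exposure, single concentration, 96-well plates; percent growth endpoint where 0 means no net growth. Active: below 10.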 A number with no mark means an inactive call. Calls of active or inactive are those of the source.

How the values were obtained:
Assay in all cases: NCI-60 one-dose screen, 48 h (100 = growth as untreated, 0 = no growth, -100 = all killed)
Settings in all cases: 10 µM unless noted
NCI-H23 lung = system: NCI-H23 lung
NCI-H226 lung = system: NCI-H226 lung
NCI-H322M lung = system: NCI-H322M lung
HOP-62 NSCLC = system: HOP-62 NSCLC
NCI-H460 lung = system: NCI-H460 lung
HOP-92 NSCLC = system: HOP-92 NSCLC
NCI-H522 lung = system: NCI-H522 lung
A549/ATCC NSCLC = system: A549/ATCC NSCLC
786-0 renal = system: 786-0 renal
COLO 205 colon = system: COLO 205 colon
DU-145 prostate = system: DU-145 prostate
K-562 leukemia = system: K-562 leukemia
MALME-3M melanoma = system: MALME-3M melanoma
MDA-MB-231 breast = system: MDA-MB-231 breast
RXF 393 renal = system: RXF 393 renal
SF-268 CNS = system: SF-268 CNS
SF-295 CNS = system: SF-295 CNS
SF-539 CNS = system: SF-539 CNS
UACC-257 melanoma = system: UACC-257 melanoma
M14 melanoma = system: M14 melanoma

SMILES	growth (NCI-H23 lung)	growth (NCI-H226 lung)	growth (NCI-H322M lung)	growth (HOP-62 NSCLC)	growth (NCI-H460 lung)	growth (HOP-92 NSCLC)	growth (NCI-H522 lung)	growth (A549/ATCC NSCLC)	growth (786-0 renal)	growth (COLO 205 colon)	growth (DU-145 prostate)	growth (K-562 leukemia)	growth (MALME-3M melanoma)	growth (MDA-MB-231 breast)	growth (RXF 393 renal)	growth (SF-268 CNS)	growth (SF-295 CNS)	growth (SF-539 CNS)	growth (UACC-257 melanoma)	growth (M14 melanoma)
COc1ccc2c(c1)c(-c1nc(-c3cn(C)c4ncccc34)cs1)cn2CCCCN1CCCCC1	15.3%	56.6%	-31.4% (active)	-78.5% (active)	-61.2% (active)	50.3%	-61.7% (active)	-56.4% (active)	-90.8% (active)	-71.7% (active)	7.63% (active)	-66.8% (active)	-73.9% (active)	-74.8% (active)	-80.1% (active)	-37.9% (active)	-50.1% (active)	-80.2% (active)	-68.3% (active)	-79.1% (active)
c1cc2c(c3c1CCNC3)OCO2	94.8%	103%	102%	96.6%	114%	120%	75.6%	66%	96.2%	112%	120%	106%	94.8%	100%	104%	102%	96.4%	105%	78.5%	101%
CC(C)=CC1C(C(=O)OCc2cccc(Oc3ccccc3)c2)C1(C)C (stereo not given)	88.6%	102%	96.5%	110%	98.6%	56.8%	73.5%	92.4%	81.3%	101%	109%	92.6%	87.8%	90.2%	121%	113%	90.3%	110%	104%	95.3%
CCC(O)(CN)c1ccccc1 (stereo not given)	101%	92.4%	102%	97.3%	107%	93.1%	79.2%	86.6%	97.8%	102%	107%	107%	101%	101%	110%	100%	92.6%	99%	91.9%	95%
COC(=O)N[C@H]1CCc2c(Br)c(OC)c(OC)c(OC)c2-c2ccc(SC)c(=O)cc21	31.3%	12.5%	28%	29.7%	-14.1% (active)	-0.443% (active)	8.44% (active)	18.3%	10.9%	-52.5% (active)	-1.4% (active)	6.78% (active)	28.6%	-12.3% (active)	16.8%	17.7%	9.53% (active)	-6.59% (active)	67.4%	2.58% (active)
Cc1cc(N(CCCl)CCCl)ccc1C=Nc1ccc(-c2csc(Cc3ccccc3)n2)cc1	59.1%	54.6%	76.6%	65.1%	25.5%	47.5%	69.7%	50.7%	50.8%	74.1%	57.1%	56.8%	70.8%	83.3%	83.8%	65.6%	13.4%	49.3%	46.2%	79.8%
NC(=O)c1c(Br)n(C2OC(CO)C(O)C2O)c2ncnc(N)c12 (stereo not given)	9.8% (active)	54.1%	21.7%	12%	11.8%	3.71% (active)	-18.7% (active)	12.9%	25.9%	-12.9% (active)	1.13% (active)	1.67% (active)	13.2%	50.6%	-16.4% (active)	20.1%	38.9%	13.7%	-0.624% (active)	2.28% (active)
C1CCC([PH+](C2CCCCC2)C2CCCCC2[PH+](C2CCCCC2)C2CCCCC2)CC1.[Au].[CH-]1CCCCC1CC1CCCC[N-]1 (stereo not given)	-46.3% (active)	-50.6% (active)	-42% (active)	-30.6% (active)	-56.4% (active)	-34.4% (active)	-40.7% (active)	-44.4% (active)	-89.6% (active)	-47.7% (active)	-51.1% (active)	3.54% (active)	-43.5% (active)	-44.6% (active)	-92.7% (active)	-33.6% (active)	-38.8% (active)	-75.1% (active)	-37.3% (active)	-54.6% (active)
O=C1NC(=O)C(=Cc2cn(C(=O)c3ccccc3)c3ccccc23)C(=O)N1	98%	92.3%	95.5%	93.4%	97.6%	71.8%	85.8%	101%	101%	113%	113%	141%	90.5%	88.9%	45%	102%	116%	87.6%	87%	95.3%
COC(=O)[C@@]1(O)C[C@H]2O[C@]1(C)n1c3ccccc3c3c4c(c5c6ccccc6n2c5c31)C(=O)NC4	-43% (active)	-63.1% (active)	-33.6% (active)	-59.3% (active)	-72.8% (active)	-44.3% (active)	-59.2% (active)	-39.7% (active)	-89.5% (active)	-66.6% (active)	-10.9% (active)	0.0974% (active)	-81% (active)	-49.1% (active)	-93.9% (active)	-28.8% (active)	-93.4% (active)	-88% (active)	-47.2% (active)	-67.5% (active)
CC[S][Hg][Cl]	102%	113%	101%	119%	110%	113%	-46.7% (active)	98.8%	109%	124%	103%	75.4%	118%	114%	124%	103%	112%	105%	97.3%	106%
C[C@@H]1CCC2[C@@H](C)[C@H](OC(=O)CCC(=O)NCCNC(=O)Cc3cc(=O)oc4cc(N(C)C)ccc34)O[C@@H]3O[C@]4(C)CC[C@@H]1C23OO4 (stereo not given in full)	21.5%	65.3%	79.2%	82.8%	39.4%	29.3%	-4.8% (active)	51.4%	36.7%	47.6%	94%	13.6%	49.6%	77%	61.7%	56.7%	41.8%	55.4%	59.1%	38.4%
C[N+](C)(C)Cc1cc(Cl)ccc1O	97.7%	98.6%	87.3%	101%	110%	93.2%	80.6%	94.6%	100%	107%	108%	99.9%	93.2%	109%	110%	106%	108%	102%	96.5%	94.8%
CC[C@H](C)[C@H](NC(=O)[C@H]1CCCCN1C)C(=O)N(C)[C@H](CC(=O)c1nc(C(=O)N[C@@H](Cc2ccccc2)C[C@H](C)C(=O)O)cs1)C(C)C	93.2%	92.3%	107%	77%	91%	49%	-9.54% (active)	94.8%	89.7%	82.8%	106%	32.2%	67.1%	88%	87.1%	84.2%	87.4%	75.8%	74%	57.9%
C[C@@]1(CCCCCCCCCc2ccc(O)cc2)C[C@]2(C)OC(=O)C[C@@H]2OO1	99.4%	102%	105%	104%	108%	82.7%	90%	99.4%	80.2%	124%	130%	70%	105%	105%	120%	123%	91.9%	139%	102%	99.8%
C=CC[n+]1ccc(-c2cc[n+](CC=C)cc2)cc1	78.8%	99%	95.7%	83.7%	91.9%	111%	19.7%	71.9%	109%	9.91% (active)	107%	99.4%	34.1%	120%	99.8%	102%	101%	101%	96.9%	109%
C[C@]12CCc3sc(-c4cccc(F)c4)nc3C1=CC[C@@H]1[C@@H]2CC[C@]2(C)C(=O)CC[C@@H]12	62.7%	65.8%	69.3%	50.5%	53.9%	74.3%	-36.5% (active)	55%	-10.1% (active)	44.5%	22.9%	7.01% (active)	37.6%	62%	-22.5% (active)	52.4%	-18.9% (active)	-33.4% (active)	77.4%	57.4%
